{"source": "paper PMC4336329", "about": "(PLoS ONE, 2015)", "note": "The campaign covered roughly 310,000 compounds. About 14,000 (4.5%) showed an effect of 50% or more. Effects have a minus sign here. What follows is part of a selection rich in strong results, with near analogues and random picks from the rest.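 Note: peak tail current of the secondary pulse compared with the same well before compound.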", "data": [{"molecular_target": "human ether-à-go-go-related gene (hERG) potassium channel (human, UniProt Q12809)", "sequence (Q12809 whole entry, looked up)": "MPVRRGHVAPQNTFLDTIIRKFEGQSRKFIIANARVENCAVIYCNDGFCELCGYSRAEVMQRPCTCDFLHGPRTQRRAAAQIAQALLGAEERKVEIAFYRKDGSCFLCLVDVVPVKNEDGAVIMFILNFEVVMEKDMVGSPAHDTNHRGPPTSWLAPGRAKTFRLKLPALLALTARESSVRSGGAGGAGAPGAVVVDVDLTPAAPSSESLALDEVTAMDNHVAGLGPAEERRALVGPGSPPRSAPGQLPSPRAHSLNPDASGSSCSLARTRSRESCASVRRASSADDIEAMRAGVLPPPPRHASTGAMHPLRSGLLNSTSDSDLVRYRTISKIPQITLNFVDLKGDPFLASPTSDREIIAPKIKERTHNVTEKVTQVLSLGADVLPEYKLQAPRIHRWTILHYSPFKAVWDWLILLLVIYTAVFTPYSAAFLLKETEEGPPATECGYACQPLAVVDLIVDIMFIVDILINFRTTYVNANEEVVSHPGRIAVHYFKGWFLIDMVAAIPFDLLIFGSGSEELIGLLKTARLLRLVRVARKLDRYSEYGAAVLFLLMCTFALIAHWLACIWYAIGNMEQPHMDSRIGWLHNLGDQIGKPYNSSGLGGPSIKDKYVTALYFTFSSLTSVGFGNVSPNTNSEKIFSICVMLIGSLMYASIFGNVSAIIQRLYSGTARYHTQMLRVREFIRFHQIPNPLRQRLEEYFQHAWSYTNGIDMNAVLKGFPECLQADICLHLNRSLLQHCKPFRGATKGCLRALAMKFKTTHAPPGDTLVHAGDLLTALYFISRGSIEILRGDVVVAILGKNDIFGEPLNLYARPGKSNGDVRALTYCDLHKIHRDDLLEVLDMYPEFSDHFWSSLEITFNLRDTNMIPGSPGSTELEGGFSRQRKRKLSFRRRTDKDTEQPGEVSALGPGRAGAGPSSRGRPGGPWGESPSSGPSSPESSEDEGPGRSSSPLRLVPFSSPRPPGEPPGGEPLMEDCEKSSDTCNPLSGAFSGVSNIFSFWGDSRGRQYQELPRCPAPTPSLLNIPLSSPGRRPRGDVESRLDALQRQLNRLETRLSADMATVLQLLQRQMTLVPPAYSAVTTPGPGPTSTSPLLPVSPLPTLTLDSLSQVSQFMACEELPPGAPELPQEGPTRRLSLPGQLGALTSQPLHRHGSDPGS", "test": "primary screen, population patch clamp on CHO cells stably expressing hERG; higher = less effect of the substance", "units": {"hERG current change (%, negative = inhibition) at 10uM": "%"}, "values": [{"compound": "CCCc1nc(N2CCN(S(=O)(=O)c3ccc(Cl)cc3)CC2)c2c(C)c(C)sc2n1", "hERG current change (%, negative = inhibition) at 10uM": -17.1}, {"compound": "CC(=O)N1CCc2cc(S(=O)(=O)CCC(=O)NCc3ccc(F)cc3)ccc21", "hERG current change (%, negative = inhibition) at 10uM": -13.8}, {"compound": "COc1ccc(OC(C)C(=O)Nc2ccccc2F)cc1", "note": "(stereo not shown)", "hERG current change (%, negative = inhibition) at 10uM": 13.1}, {"compound": "CCOc1ccc(NC(=O)CN(C)C(=O)c2cn3ccccc3n2)cc1OCC", "hERG current change (%, negative = inhibition) at 10uM": -19.2}, {"compound": "COc1cc(CNCc2ccccn2)ccc1OCC(=O)NC1CCCCC1.Cl", "hERG current change (%, negative = inhibition) at 10uM": -14.5}, {"compound": "CC(=O)NC12CC3CC(C1)CC(C(=O)Nc1nc4ccc(S(C)(=O)=O)cc4s1)(C3)C2", "hERG current change (%, negative = inhibition) at 10uM": -1.14}, {"compound": "O=C(CCCNC(=O)/C(=C/c1ccc(F)cc1)NC(=O)c1ccccc1)OCc1ccccc1", "hERG current change (%, negative = inhibition) at 10uM": -64.3}, {"compound": "O=C(NCc1ccccn1)/C(=C/c1ccco1)NC(=O)c1ccccc1", "hERG current change (%, negative = inhibition) at 10uM": -10}, {"compound": "C=CCOc1cccc(C2C(C(=O)c3cccs3)=C(O)C(=O)N2Cc2cccnc2)c1", "note": "(stereo not shown)", "hERG current change (%, negative = inhibition) at 10uM": -1.2}, {"compound": "Cc1ccc(CNc2nc(-c3cccs3)nc3ccccc23)cc1", "hERG current change (%, negative = inhibition) at 10uM": 12.1}, {"compound": "Cl.OC(CNCc1ccncc1)c1ccccc1", "note": "(stereo not shown)", "hERG current change (%, negative = inhibition) at 10uM": 6.97}, {"compound": "O=C(CN1C(=O)NC2(CCCCC2)C1=O)N1CCN(S(=O)(=O)c2ccc(F)cc2)CC1", "hERG current change (%, negative = inhibition) at 10uM": 4.02}, {"compound": "CC1(C)Cc2c(cnn2-c2ccccc2)C(NC(=O)CCN2CCCC2=O)C1", "note": "(stereo not shown)", "hERG current change (%, negative = inhibition) at 10uM": 6.21}, {"compound": "O=C(Nc1ccc2c(c1)CCC2)C1CCN(c2ncccn2)CC1", "hERG current change (%, negative = inhibition) at 10uM": 20.6}, {"compound": "COCCn1c(SCC(=O)Nc2sc(C)c(C)c2C#N)nnc1-c1ccc(OC)cc1", "hERG current change (%, negative = inhibition) at 10uM": -52.1}, {"compound": "CCn1c(SCc2cccc(C)c2)nnc1-c1ccccc1", "hERG current change (%, negative = inhibition) at 10uM": -32.9}, {"compound": "COc1ccc(CCNCc2cc3ccc(C)cc3[nH]c2=O)cc1OC", "hERG current change (%, negative = inhibition) at 10uM": -73.6}, {"compound": "CC12CCC(C/C1=N/O)C2(C)C", "note": "(stereo not shown)", "hERG current change (%, negative = inhibition) at 10uM": 6.85}, {"compound": "COc1ccc(CN(CC(=O)NCc2ccc3c(c2)OCO3)C(=O)c2csnn2)cc1", "hERG current change (%, negative = inhibition) at 10uM": -39.8}, {"compound": "O=C(c1cnc2sccn2c1=O)N1CCN(c2ccccc2Cl)CC1", "hERG current change (%, negative = inhibition) at 10uM": -2.33}, {"compound": "COc1ccc(OC)c(NC(=O)C(C)Oc2ccc(Br)cc2)c1", "note": "(stereo not shown)", "hERG current change (%, negative = inhibition) at 10uM": 5.96}, {"compound": "CCCOc1cccc(C(=O)NC(=S)Nc2ccc(N3CCN(C)CC3)cc2)c1", "hERG current change (%, negative = inhibition) at 10uM": 1.67}, {"compound": "O=C(NCCN1CCCCC1)Nc1ccccc1", "hERG current change (%, negative = inhibition) at 10uM": -23.2}, {"compound": "COc1ccc(CC2(CO)CCN(Cc3cnn(C)c3C)CC2)cc1", "hERG current change (%, negative = inhibition) at 10uM": -21.6}, {"compound": "O=C(NNC(=O)c1cccc(S(=O)(=O)N2CCN(c3ccccc3)CC2)c1)c1ccc(Cl)cc1", "hERG current change (%, negative = inhibition) at 10uM": -59.5}, {"compound": "Cc1nc2ccccc2c(=O)n1C1CCCCCC1", "hERG current change (%, negative = inhibition) at 10uM": -7.64}, {"compound": "Cc1cc(C(=O)OCC(=O)N2CCN(C(=O)c3ccco3)CC2)c(C)n1-c1ccc(F)cc1", "hERG current change (%, negative = inhibition) at 10uM": -66.4}, {"compound": "COc1ccc(C2C(C#N)=C(N)Oc3c2c(-c2ccccc2)nn3-c2ccccc2)c(OC)c1OC", "note": "(stereo not shown)", "hERG current change (%, negative = inhibition) at 10uM": -1.15}, {"compound": "CCCOc1ccc2oc(=O)c3c(c2c1)CCCN3C(=O)CN1CCN(c2ncccn2)CC1", "hERG current change (%, negative = inhibition) at 10uM": -70.1}, {"compound": "CCOC(=O)C1CCN(C(=O)c2sc3nc(-c4ccccc4)cn3c2C)CC1", "hERG current change (%, negative = inhibition) at 10uM": -41}, {"compound": "O=C(CNC(=O)C1COc2ccccc2O1)N/N=C/c1ccc([N+](=O)[O-])cc1", "note": "(stereo not shown)", "hERG current change (%, negative = inhibition) at 10uM": -71.8}, {"compound": "Cn1ccnc1SCC(=O)Nc1nc2ccccc2s1", "hERG current change (%, negative = inhibition) at 10uM": -25.1}, {"compound": "Cc1ccc2c(cnn2C(=O)CCC(=O)NC2CCCC2)c1", "hERG current change (%, negative = inhibition) at 10uM": -10.3}, {"compound": "O=C(CSc1nc(-c2ccc(F)cc2)cc(C(F)(F)F)n1)NCc1ccco1", "hERG current change (%, negative = inhibition) at 10uM": 10.2}, {"compound": "O=C(CCCC(=O)N/N=C\\c1ccccn1)N/N=C\\c1ccccn1", "hERG current change (%, negative = inhibition) at 10uM": 2.44}, {"compound": "COc1ccc(NC(=O)CN2CCN(S(=O)(=O)c3ccc(C(C)C)cc3)CC2)cc1OC", "hERG current change (%, negative = inhibition) at 10uM": -66.5}, {"compound": "C[C@@H](C(=O)Nc1ccc2ccccc2c1)[C@H]1C[C@]1(C)[C@H](NC(=O)c1cnccn1)c1ccccc1", "hERG current change (%, negative = inhibition) at 10uM": -4.43}, {"compound": "COc1ccccc1NC(=O)N1CCN(c2ccc3nnc(-c4ccc(F)cc4)n3n2)CC1", "hERG current change (%, negative = inhibition) at 10uM": -68.9}, {"compound": "O=[N+]([O-])c1ccc(N2CCN(S(=O)(=O)c3ccccc3)CC2)c2cccnc12", "hERG current change (%, negative = inhibition) at 10uM": -76.8}, {"compound": "CC1(C)OC(=O)N(c2ccccc2)C12C=Cc1cc(Br)ccc1O2", "note": "(stereo not shown)", "hERG current change (%, negative = inhibition) at 10uM": -14.4}, {"compound": "CC(=O)Nc1ccc(SC[C@H](CC(C)C)N2CCN(CC(C)C)CCC2=O)cc1", "hERG current change (%, negative = inhibition) at 10uM": -28.1}, {"compound": "CC(CCc1ccc(O)cc1)N(C)CCc1ccccc1", "note": "(stereo not shown)", "hERG current change (%, negative = inhibition) at 10uM": -62.2}, {"compound": "CCn1cc(C(=O)NCc2ccccc2OC)c(=O)c2ccc(C)nc21", "hERG current change (%, negative = inhibition) at 10uM": 17.6}, {"compound": "CC1CCCCN1C(=O)C1CCN(c2nc(-c3ccccc3)nc3c2CCC3)CC1", "note": "(stereo not shown)", "hERG current change (%, negative = inhibition) at 10uM": -42.4}, {"compound": "COc1ccccc1C(=O)NC(C)c1cccc2ccccc12", "note": "(stereo not shown)", "hERG current change (%, negative = inhibition) at 10uM": 8.02}, {"compound": "O=[N+]([O-])c1ccc(C2CN=C(Nc3ccccc3)S2)cc1", "note": "(stereo not shown)", "hERG current change (%, negative = inhibition) at 10uM": -60.2}, {"compound": "COCc1c(C(=O)Nc2nc(C)cs2)oc2ccccc12", "hERG current change (%, negative = inhibition) at 10uM": -2.57}, {"compound": "Cc1ccc(C(=O)Nc2ccccc2N2CCN(C(=O)C(C)C)CC2)cc1C", "hERG current change (%, negative = inhibition) at 10uM": -18.7}, {"compound": "CCn1c2ccccc2c2cc(/C=N/O)ccc21", "hERG current change (%, negative = inhibition) at 10uM": 40.6}, {"compound": "Cn1c(=O)c2ccccc2n(CC(=O)NC2CCCC2)c1=O", "hERG current change (%, negative = inhibition) at 10uM": 9.82}, {"compound": "COCCCNC(=O)CSc1nc2ccccc2c(=O)n1CCCN1CCCCC1", "hERG current change (%, negative = inhibition) at 10uM": 2.04}, {"compound": "Cc1cc(C)n(-c2cc(N3CCN(C(=O)c4cccc(Br)c4)CC3)ccc2[N+](=O)[O-])n1", "hERG current change (%, negative = inhibition) at 10uM": -67.6}, {"compound": "C/C(=N\\NC(=O)CC(C)C)c1c(C(F)(F)F)[nH]n(-c2nc3ccccc3s2)c1=O", "hERG current change (%, negative = inhibition) at 10uM": 8.88}, {"compound": "O=C(Nc1ccc(CN2CCCCC2)cc1)c1cc(Br)ccc1Cl", "hERG current change (%, negative = inhibition) at 10uM": -20.3}, {"compound": "Cc1ccc2nc(SCc3ccc([N+](=O)[O-])cc3)nc(C)c2c1", "hERG current change (%, negative = inhibition) at 10uM": 0.901}]}]}
